Measurements reported in the OligoGym collection.

Each sequence was assayed against EPHX1 (assay: pooled miR-30 sensor sort-seq; sequence = guide strand). Settings: shRNA.
Note: reference of the scale not given here.

Row | Sequence | sensor-assay potency score (higher = more potent)
1 | TAGGAATAGGAGATGAGCTTTG | -0.367
2 | TAAAACTCGTAGAAAGAGCCGG | -0.339
3 | TACTTGAACCTCACCCACTTTT | -0.563
4 | AACTTCTCTAGAATATAGGCAG | -0.342
5 | AAAACTCGTAGAAAGAGCCGGG | 0.199
6 | TCATGCTTCTGGGTCATCCAGC | -0.602
7 | TCGTCCAGGGAGAACTTCCTTT | -1.04
8 | TTCTCCTTGTAGAAGCGCTGGG | -0.596
9 | TCTCCTTGTAGAAGCGCTGGGA | -0.317
10 | TCATCTGACGTTTCCACCTTGA | -0.126
11 | ATCAGCTTGTAAAAGATCCTGG | -0.191
12 | AAAGTTTCCTCTTTGTCCCGGG | 0.0687
13 | TTGTAAAAGATCCTGGCGGTGG | -0.0602
14 | TTCAAAAACGTGCTCATCGCTC | -0.238
15 | TTGTCCAGTAGAGCATGACGTT | -1.4
16 | TTCAATCTTAGTCTTGAAGTGA | -0.0669
17 | TTGTCCCGGGAGATGAACCAGT | -1.24
18 | TCAATCTTAGTCTTGAAGTGAG | -0.441
19 | TCTTAGTCTTGAAGTGAGGGTA | 0.435
20 | TGGATCTCCTCATCTGACGTTT | -0.892
21 | TTGGAGTTGAAGCCATAGTGGA | -0.99
